Screening data from PubChem BioAssay.
HEK293 tox: Cytotoxic Profiling in HEK 293 Cell Line of Diverse Libraries Using Quantitative High-Throughput Screening; 6.6% of 94,000 active; Potency, µM (titrated, usually from 115 µM), inactives show at the highest dose activity change, negative = cytotoxicity, usual class: inhibitors; HEK 293 viability, ATP luminescence (CellTiter-Glo), 48-72 h; further: nearly all actives have a fitted effect of over 60% in size
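ATP-coupled CellTiter-Glo luminescence served as viability read-out, recorded 10 min after reagent addition at room temperature. HEK 293 cells, 250 cells/well, had been incubated with pintool-transferred compound for 48 or 72 hr at 37 degree Celsius.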
Luciferase inh: Firefly luciferase inhibition profiling of diverse chemical library using quantitative high-throughput screening. AID 1347043, 2019. 2.5% of 76,000 active. purified P. pyralis luciferase, luminescence, biochemical. Luciferin 4-monooxygenase (Photinus pyralis), P08659. Potency, µM (top dose mostly 115 µM), most hits filed as inhibitors; further: nearly all actives have a fitted effect of over 65% in size
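Luminescence read by CCD imaging after purified firefly luciferase (10nM final) was added to substrate buffer holding 10uM D-luciferin and 10uM ATP, pH 7.5, pre-dosed with compound.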
hNpr1 antagonist: Natriuretic polypeptide receptor (hNpr1) antagonism - Primary qHTS; HEK293 hNpr1 GloSensor cGMP, ANP-stimulated luminescence; Potency, µM (series often up to 46.3 µM), for the others: at the top dose activity change, negative = inhibition, most hits filed as inhibitors; 1.6% of 76,000 active; AID 1347048, 2019; calls by dose curve; further: nearly all actives have a fitted effect of over 60% in size
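Compound pre-incubated 30 min at room temperature on GloSensor-loaded HEK293 cells stably carrying hNpr1 and the pGS-40F cGMP biosensor. Stimulation uses hNppA at 0.1 nM final; luminescence is taken at baseline and 20 min post-agonist.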
3T3 cytotox: Cytotoxic Profiling in NIH 3T3 Cell Line of Diverse Libraries Using Quantitative High-Throughput Screening. NIH 3T3 viability, CellTiter-Glo ATP luminescence, 48-72 h. Potency, µM (series often up to 96.7 µM), for the others: top-dose activity change, negative = cytotoxicity, most hits filed as inhibitors. 4.3% of 94,000 active. AID 1345082, 2018; further: nearly all actives have a fitted effect of over 55% in size
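Viability of NIH 3T3 cells after 48 or 72 hr compound treatment at 37 °C was assessed by CellTiter-Glo, with luminescence imaged following a 10 min room-temperature step.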
GPT2 inh: Primary qHTS assay for inhibitors of Glutamate pyruvate transaminase 2 (GPT2) | Recombinant GPT2, coupled pyruvate oxidase/HRP Amplex Red fluorescence | AID 1671188, 2021 | 0.25% of 100,000 active | Alanine aminotransferase 2 (Homo sapiens), Q8TD30 | Potency, µM (doses to about 57.7 µM), for inactives: at the highest dose activity change, negative = inhibition, most hits filed as inhibitors; further: nearly all actives have a fitted effect of over 60% in size
Target sequence (Q8TD30 whole entry, looked up): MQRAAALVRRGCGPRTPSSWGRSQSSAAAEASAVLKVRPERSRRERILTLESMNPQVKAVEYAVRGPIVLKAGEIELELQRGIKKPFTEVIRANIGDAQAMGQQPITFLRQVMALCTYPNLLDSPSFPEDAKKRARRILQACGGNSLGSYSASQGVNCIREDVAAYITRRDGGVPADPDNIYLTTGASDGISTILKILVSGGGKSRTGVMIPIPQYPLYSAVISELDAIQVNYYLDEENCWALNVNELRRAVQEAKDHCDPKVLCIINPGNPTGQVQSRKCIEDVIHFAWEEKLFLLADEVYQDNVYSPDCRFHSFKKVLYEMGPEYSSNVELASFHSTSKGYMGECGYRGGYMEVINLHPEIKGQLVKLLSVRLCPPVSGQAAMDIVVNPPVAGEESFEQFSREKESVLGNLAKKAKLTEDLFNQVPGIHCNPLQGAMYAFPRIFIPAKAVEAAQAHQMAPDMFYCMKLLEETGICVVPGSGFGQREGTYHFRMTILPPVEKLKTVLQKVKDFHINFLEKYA
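GPT2 10ng/uL, a-KG 250uM, L-Ala 2mM, HEPES pH7.5 + 0.0001% Tween; 30 min RT. Then Amplex mix (PO/HRP/ThPP), 30 min RT dark, fluorescence. AOA 50uM used as positive control.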
The depositor's hits bear a star; i = inactive; ? = inconclusive; . = no result shown; [ ] = another dose, or the depositor's remark. Rows were chosen to be rich in hits. Some 10% of all compounds tested hit in one or more screens of this group. Unless noted, the call rests on the fitted dose curve; in most records, active means well fitted curve in the direction sought with a large enough effect; inconclusive means small, poorly fitted or top-dose-only effect, or another doubt; inactive means no such curve, though single readings can be large; an effect the other way counts as inactive or inconclusive. On the % scale 0 is the no-effect control and ±100 the full control effect; potency means the concentration at half of the fitted maximal effect.

SMILES | HEK293 tox | Luciferase inh | hNpr1 antagonist | 3T3 cytotox | GPT2 inh
CS(=O)(=O)c1ccc(CN[C@@H]2CO[C@H](CNC(=O)c3ccc(F)cc3)[C@H]2O)cc1 | -1.6%[172 µM] | i | -11.9%[70.6 µM] | i | i
CCCCC1CN(c2cccc(-c3ccccc3)c2)C(=O)CN1C(C)=O (centres undefined) | ? | i | 6.7% | ? | -9.2%
CN(c1ccccc1)c1cc(=O)c2ccnc(NCc3cnccn3)c2o1 | ? | i | 3.0%[70.6 µM] | ? | -8.1%[88.5 µM]
COc1cccc(-c2ccc(CN3CCCC(NC(=O)Cc4ccc(F)cc4)C3)cc2)c1 (centres undefined) | 31.6µM* | . | . | ? | .
COc1cccc(Nc2cnc3ccc(-c4ccc(OC)c(OC)c4)nn23)c1 | 56.2µM* | i | -12.2%[70.6 µM] | 22.4µM* | -20.1%[88.5 µM]
Cc1ccccc1-c1nc(C2CC(=O)N(c3ccc(Cl)cc3)C2)no1 (centres undefined) | ? | i | -2.7% | ? | i
Cc1ccc(-c2noc([C@@H]3C[C@H](NS(=O)(=O)Cc4ccccc4)CN3C)n2)cc1 | 100µM* | i | -22.2%[70.6 µM] | 79.4µM* | 3.3%[88.5 µM]
CN(c1ccccc1)c1cc(=O)c2ccnc(-c3ccccc3O)c2o1 | ? | i | -3.8%[70.6 µM] | ? | -0.4%[88.5 µM]
CN(C)c1cc(=O)c2ccnc(Nc3ccccn3)c2o1 | -25.4%[230 µM] | i | 8.2%[70.6 µM] | 70.8µM* | ?
COc1ccc(-c2cc(N3CCCC(NC(=O)c4ccccc4)C3)n[nH]2)cc1 (centres undefined) | ? | 22.4µM* | -16.0% | ? | -24.1%
Cn1nc(C2CCCC2)cc1NC(=O)c1ccc(F)cc1 | ? | . | . | -32.7%[138 µM] | -0.6%[88.5 µM]
CC(=O)N1CCc2cc(S(=O)(=O)CCC(=O)N3CCCC(Cc4nncn4CC4CC4)C3)ccc21 (centres undefined) | -23.0% | i | 1.9% | -3.9% | 3.6%
O=C1NC2(CCN(Cc3ccsc3)CC2)COc2ccccc21 | 63.1µM* | i | -16.6%[70.6 µM] | ? | 0.4%[88.5 µM]
Cc1ccc(OCc2nc(C3CN(C(=O)c4cc(C)nn4C)C3)no2)cc1 | 44.7µM* | 39.8µM* | ? | -24.0% | i
c1ccc(Nc2cc3c(cn2)CN(Cc2ncc[nH]2)CCN3)cc1 | ? | 17.8µM* | 2.3%[70.6 µM] | ? | i
COc1ccc(-c2cc(N3CCCC(NC(=O)c4ccc(C)s4)C3)n[nH]2)cc1 (centres undefined) | ? | 28.2µM* | -14.3% | ? | -18.7%
Cc1cc(C)nc(SCc2ccc(C(=O)N3CCCC[C@H](N(C)C)C3)o2)n1 | ? | i | 1.8% | -23.6% | -9.8%
N#Cc1ccc(S(=O)(=O)N2CCC(C(=O)N3CCCCCCNC(=O)CC3)CC2)cc1 | -0.5% | i | 3.5% | -5.8% | -13.0%
COc1cccc(C(=O)N2CC[C@](O)(c3ccccc3)[C@H](N(C)C)C2)c1 | 6.0% | i | 7.2% | i | i
CC(C)c1nc2c(c(-c3ccc(O)cc3)n1)CCN(Cc1ccc(OC(F)(F)F)cc1)CC2 | ? | i | 5.8% | ? | i
CC(C)N1CCC(N2CCCC(N3CCN(c4cccc(C(F)(F)F)c4)CC3)C2)CC1 (centres undefined) | 20µM* | i | 6.0% | ? | i
COC1=C(OC)C(=O)c2ccccc2C1=O | . | . | . | . | 2.82µM*
COCCN1C(=O)[C@H]2CN(Cc3cc(OC)c(OC)c(OC)c3)C[C@H]2C1=O | 1.1% | i | 2.1% | i | 2.6%
COc1ccc(C(=O)NCc2nnc3ccc(-c4ccc(Cl)cc4)nn23)c(C)c1 | ? | i | -1.8% | i | -7.3%
Cc1cccc(CNC(=O)Cc2ccc(N(Cc3ccccc3)C(=O)c3ccco3)cc2)c1 | ? | i | -2.7% | 44.7µM* | i
SMILES | HEK293 tox | Luciferase inh | hNpr1 antagonist | 3T3 cytotox | GPT2 inh
CCc1ccc(CN2CCCC23Cc2ccccc2CNC3=O)cc1 (centres undefined) | 89.1µM* | . | . | ? | i
O=C(c1ccsc1)N1CC(Oc2ccc(-c3nc(-c4ccccc4)no3)cc2)C1 | -29.6% | 28.2µM* | 1.7% | -4.6% | -7.8%
O=C(Nc1ccccc1)N[C@H]1CO[C@H]2[C@@H]1OC[C@@H]2Nc1nccc(C2CCCC2)n1 | -29.6%[172 µM] | i | 1.7%[70.6 µM] | ? | -1.0%[88.5 µM]
O=C(c1ccccc1Cl)N1CCC(C(=O)N2CCC(N3CCOC3=O)CC2)CC1 | -1.3% | . | . | -15.3% | i
Cc1cccc(CN2CCCC(O)(CN3CCC(C)CC3)C2=O)c1 (centres undefined) | 0.1% | i | 1.8% | -10.3% | 3.3%
COc1ccc(NC(=O)N2Cc3[nH]cnc3C[C@H]2c2nc(-c3ccc(F)cc3)no2)cc1 | ? | ? | -30.2%[70.6 µM] | 50.1µM* | 0.2%[88.5 µM]
CS(=O)(=O)NC[C@H]1O[C@@H](CO)[C@@H](O)C1N1CCN(c2ccccc2)CC1 (some centres undefined) | i | i | 2.1% | i | -18.7%
COc1ccc2c(c1)c(CN1CCCC(c3nc(C(C)C)no3)CCNC(=O)CC1)cn2C(C)C (centres undefined) | ? | i | -20.2% | ? | -24.7%
CCCCOC(=O)N1C[C@@H](CO)[C@@H]2Oc3c(C)cccc3[C@@H]21 | ? | . | . | 39.8µM* | .
Cn1cnc(CN2CCNc3cc(Nc4ccccc4)ncc3C2)c1 | ? | i | 10.4%[70.6 µM] | ? | 1.7%[88.5 µM]
CC(C)CN(CC(C)C)C[C@H]1O[C@H](Cc2cc(COc3ccccc3)on2)CC[C@@H]1O | 100µM* | i | 5.1%[70.6 µM] | 100µM* | -13.1%[88.5 µM]
O=C(NC1CC1)c1ccc2nc(-c3cccnc3)oc2c1 | ? | . | . | -34.0%[138 µM] | 2.8%[88.5 µM]
CC(C)n1cc(-c2cc(C(=O)N(C)Cc3cccnc3)c3cc(F)ccc3n2)cn1 | ? | 35.5µM* | -2.1% | -18.6% | -8.7%[11.5 µM]
CCCCNC(=O)c1cccc2c1CCN2C(=O)Nc1ccc(C)cc1 | ? | ? | 1.41µM* | ? | ?
CCOC(=O)c1ccc(NC(=O)N2Cc3[nH]cnc3C[C@H]2c2nc(-c3ccc4c(c3)OCO4)no2)cc1 | ? | 39.8µM* | -3.3% | 28.2µM* | -5.6%
